Laboratory results: PubChem BioAssay AID777 (Sanford-Burnham Center for Chemical Genomics, 2007)
In all, about 96,000 compounds went through this assay and about 19,000 (20%) were called active. A selection follows. Values without a mark were called inactive.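 Rule for the calls: active = blocking of liver enzyme CYP2C9 beyond about 50% at 5 µM (limit read from the data); inactive = the rest.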

These molecules were tested against Cytochrome P450 2C9 (Homo sapiens) (UniProt P11712) (assay: blockers of cytochrome P450 2C9 activity – biochemical, luminescence, ADME assay, primary screen (AID 777)). Settings: CYP2C9 Supersomes, luciferin-H conversion, at 5 µM, stronger effect = higher value.
Sequence of Cytochrome P450 2C9 (Homo sapiens) (P11712 whole entry, looked up): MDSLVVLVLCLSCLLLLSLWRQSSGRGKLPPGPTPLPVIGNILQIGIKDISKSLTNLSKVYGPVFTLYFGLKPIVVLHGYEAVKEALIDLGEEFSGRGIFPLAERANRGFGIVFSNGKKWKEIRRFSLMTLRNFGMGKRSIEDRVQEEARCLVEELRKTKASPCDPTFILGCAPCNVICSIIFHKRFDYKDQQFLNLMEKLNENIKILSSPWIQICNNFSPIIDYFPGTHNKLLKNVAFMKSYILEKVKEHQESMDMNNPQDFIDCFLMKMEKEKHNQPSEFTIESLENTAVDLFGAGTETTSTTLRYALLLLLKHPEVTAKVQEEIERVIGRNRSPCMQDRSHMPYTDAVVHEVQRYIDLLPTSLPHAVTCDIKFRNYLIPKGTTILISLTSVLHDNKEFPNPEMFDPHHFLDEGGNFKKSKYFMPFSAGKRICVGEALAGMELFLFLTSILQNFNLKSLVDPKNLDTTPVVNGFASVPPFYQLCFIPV

| SMILES | inhibition |
| --- | --- |
| Cc1ccc(N2CCN(S(=O)(=O)N(C)C)CC2)cc1Cl | 11% |
| CC(c1ccccc1)n1c(NCCCn2ccnc2)nc2c1c(=O)[nH]c(=O)n2C (configuration not stated) | 96.2% (active) |
| CCOC(=O)c1[nH]cnc1C(=O)NC1CCCCC1 | 28.5% |
| Cc1cccn2c(=O)c3cc(C#N)c(=O)n(CCCN4CCOCC4)c3nc12 | 47% |
| CCc1cccc2c(C=C(C#N)C#N)cn(CC(=O)N3CCCCC3)c12 | 0% |
| Nc1cc(OC(=O)c2ccccc2Br)nn1S(=O)(=O)c1ccccc1 | 61.5% (active) |
| Fc1ccc(N2CCN(Cc3cnc(Oc4ccc(Br)cc4)s3)CC2)cc1 | 19.7% |
| O=S(=O)(c1ccc(F)cc1)n1ccc(-c2cnc(-c3ccccc3)s2)n1 | 53.9% (active) |
| COc1ccc(CCNC(=O)CSc2nc(C)nc3c2oc2ccccc23)cc1OC | 58% (active) |
| CCCCc1nnc(NC(=O)CSc2nc(C)cc(=O)[nH]2)s1 | 14% |
| O=C(Nc1ccccc1)c1ccccc1NC(=O)C(F)(F)F | 74.8% (active) |
| Cc1ccc(N(CC(=O)Nc2cc(C)cc(C)c2)S(=O)(=O)c2cccc3nonc23)cc1 | 48.7% |
| CC1CCC(N2CC(=O)N(Cc3ccc4c(c3)OCO4)C(c3ccc(F)cc3)C2=O)CC1 (configuration not stated) | 39.6% |
| O=C(O)CSC(NC(=O)c1cccnc1)(C(F)(F)F)C(F)(F)F | 3.1% |
| N#CCSc1nc2ccccc2c(=O)n1-c1ccccc1 | 30.4% |
| CCOC(=O)Cc1csc(NC(=O)C(C)(C)C)n1 | 30.2% |
| FC(F)(F)c1cnc(Oc2ccccc2-c2nnc(-c3ccc(Cl)cc3)o2)c(Cl)c1 | 81.1% (active) |
| Cn1c(=O)[nH]c(=O)c2c1nc(N1CCN(CCO)CC1)n2CCSc1nc2ccccc2s1 | -5.4% |
| Cc1cc(Nc2ccccc2)n(CCC#N)n1 | -12.2% |
| Cc1nnc(NCCO)c2ccccc12 | -5.4% |
| O=C(Nc1nccs1)C1CCCN1S(=O)(=O)c1cccc2cccnc12 (configuration not stated) | 53.9% (active) |
| CO/N=C(/CS(=O)(=O)c1ccc(Br)cc1)c1ccc(OC)cc1 | 91.6% (active) |
| Cc1cc(Cl)c(S(=O)(=O)NCCC(=O)O)cc1OCC(N)=O | -23.5% |
| COC(=O)c1sc(=S)n(-c2ccc(Cl)cc2)c1C | 40.2% |

| SMILES | inhibition |
| --- | --- |
| CC/C(=N\O)C(C)(C)/[N+]([O-])=C/c1ccc(Br)cc1 | 0.5% |
| COc1ccc(CCN2C(=O)c3[nH]nc(-c4ccccc4O)c3C2c2ccc(C)cc2)cc1OC (configuration not stated) | 58% (active) |
| CCOc1ccc(CNC(=O)C2CCC(=O)N2C2CCCC2)cc1OC (configuration not stated) | 4.4% |
| c1ccc2c(c1)OCC(CNc1ncnc3nc[nH]c13)O2 (configuration not stated) | 10.3% |
| O=C(NC(c1ccccc1)c1ccccc1)N1CCN(CCO)CC1 | 4% |
| CN(C)CCNC(=O)C(C(=O)c1ccccc1)n1ccccc1=O (configuration not stated) | -3.6% |
| CCOC(=O)c1ccc(N2C(=O)CC(N3CCC(C(=O)OCC)CC3)C2=O)cc1 (configuration not stated) | 38.3% |
| COc1cc(C(=S)N2CCOCC2)cc(OC)c1OC(=O)c1cc([N+](=O)[O-])c(C)c([N+](=O)[O-])c1 | 5.7% |
| COc1ccc(N2CCN(C3CC(=O)N(c4ccc5c(c4)OCCO5)C3=O)CC2)cc1 (configuration not stated) | -1% |
| Cc1cccc2cc(C#N)c(N3CCCC3)nc12 | -2.2% |
| CCc1cc(=O)oc2cc(C)cc(OC(C)C(=O)O)c12 (configuration not stated) | -7.1% |
| CC1(C)C2CCC1(C)C(OC(=O)CCn1ccnc1)C2 (configuration not stated) | 95.6% (active) |
| O=C(OCC#CCSc1nnc(-c2ccncc2)o1)c1sc2ccccc2c1Cl | 30.1% |
| O=C1C(Cl)=C(N2CCOCC2)C(=O)N1c1ccccc1 | 5% |
| COc1ccc(N2C(=O)C3CCCN3C2c2cc(OC)c(OC)cc2OC)cc1 (configuration not stated) | -1.9% |
| CC1CCCCC1NC(=O)CCS(=O)(=O)c1cccc2nonc12 (configuration not stated) | 7.9% |
| Cc1ccc(N2CCN(/N=C/c3cccs3)CC2)cc1 | -7% |
| O=C(C(NS(=O)(=O)c1cccc2nsnc12)c1ccccc1)N1CCN(c2ccccc2)CC1 (configuration not stated) | 97.4% (active) |
| CCOC(=O)c1ccc(COC(=O)c2cc(=O)[nH]c3ccccc23)o1 | -27.9% |
| COc1ccc(C)cc1NC(=O)CCC(=O)Nc1nnc(C(F)(F)F)s1 | 50.2% (active) |
| C=CCn1c(C)cc(C(=O)CN2C(=O)c3ccccc3C2=O)c1C | -61.6% |
| CN(c1ccc(C(=O)NCc2ccccn2)cc1)S(C)(=O)=O | -10.8% |
| CCn1ncc(Br)c1C(=O)Nc1cc(C)ccc1F | -6.9% |
